Assay [1] is described as follows: ACEA_AR_agonist_AUC_viability: ACEA Biosciences xCELLigence Real-Time Cell Analysis on Androgen Receptor Agonism for Viability (AID 2283775).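 On AC50: viability read 80 hours after compound addition.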 In a few lines: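 Viability endpoint from xCELLigence impedance in 22Rv1 prostate cells at 80 h. Eight-point series, 100 uM maximum final.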
Assay [2] can be described thus: ACEA_AR_antagonist_AUC_viability: ACEA Biosciences xCELLigence Real-Time Cell Analysis on Androgen Receptor Antagonism for Viability (AID 2283776).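 Further: area under impedance growth curve at 80 h after dosing as viability; hits lower the growth signal relative to DMSO meaning cytotoxicity.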 The procedure, abridged: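 22Rv1 human prostate cancer cells were seeded on electrode plates, monitored overnight, then exposed to eight 1:4 dilutions from 100 uM final. Impedance-based growth kinetics at 80 h gave an AUC viability endpoint normalized to DMSO.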

Inconclusive results are not listed. Calls of active or inactive are those of the source. How the source made its calls: active means hit-call score of the fitted dose curve at least 0.9, where 1 is the maximum; inconclusive means response in the unintended direction; inactive means score below 0.9.

In the case of `CCCN(CCC)C(=O)SCC`, the outcome in assay [1] was inactive.
As usually defined, the AC50 is the concentration at which the activity in the assay is half-maximal. In the case of `CCOC(=O)C(C)Oc1ccc(Oc2nc3ccc(Cl)cc3o2)cc1` (configuration not stated), the compound was called inactive in assay [1]. The half-maximal activity concentration (AC50) in assay [2] was 36.4 µM (active).
For `CCN(CC)C(=O)c1cccc(C)c1`, the compound was called inactive in assay [1] and in assay [2].
On to `CSC(=O)c1cccc2nnsc12`, for which the result in assay [2] was inactive.
In the case of `CC(=O)[C@H]1CC[C@H]2[C@@H]3CCC4=CC(=O)CC[C@]4(C)[C@H]3CC[C@]12C`, the compound was called inactive in assay [1] and in assay [2].
With `CCSC(=O)N(CC(C)C)CC(C)C`, the compound was classed as inactive in assay [1] and in assay [2].
Take `C[C@]12C[C@H](O)[C@H]3[C@@H](CCC4=CC(=O)CC[C@@]43C)[C@@H]1CC[C@@H]2C(=O)CO`: the outcome in assay [2] was inactive.
For `CCCCCCC(C)OC(=O)COc1nc(F)c(Cl)c(N)c1Cl` (configuration not stated), the half-maximal activity concentration (AC50) in assay [1] is 22.9 µM (active); in assay [2], 17.8 µM (active).
For the compound `COC(=O)CSc1cc(N=c2sc(=O)n3n2CCCC3)c(F)cc1Cl`, the compound was called inactive in assay [1] and in assay [2].
With `CCOC(=O)NCCOc1ccc(Oc2ccccc2)cc1`, the half-maximal activity concentration (AC50) is 50 µM (active) in assay [1] and 27.2 µM (active) in assay [2].
Turning to `COC(=O)c1ccccc1C(=O)O`, the result in assay [1] and in assay [2] was inactive.
As for `O=C(O)c1ccccc1`, the result in assay [1] and in assay [2] was inactive.
As to `COC(=O)c1ccc(I)cc1S(=O)(=O)NC(=O)Nc1nc(C)nc(OC)n1`, the result in assay [1] and in assay [2] was inactive.
Take `N#CSCSc1nc2ccccc2s1`: the figures for the concentration at half-maximal activity (AC50) in assay [1] and in assay [2] were 19.4 µM (active) and 15.7 µM (active), respectively.
Take `CCCCOCCOCCOCc1cc2c(cc1CCC)OCO2`: the values for the concentration at half-maximal activity (AC50) in assay [1] and in assay [2] were 65 µM (active) and 50 µM (active), respectively.
Consider `OB(O)O`, for which, in assay [2], the result was inactive.
As to `c1ccc2[nH]c(-c3cscn3)nc2c1`, the AC50 in assay [1] is 39.2 µM (active); in assay [2], 34.5 µM (active).
On to `CCCCOC(=O)C(C)Oc1ccc(Oc2ccc(C(F)(F)F)cn2)cc1` (configuration not stated), for which the AC50 is 43.1 µM (active) in assay [1] and 50 µM (active) in assay [2].

The record behind these values is PubChem BioAssay (EPA / NIEHS).
